aGlu spleen mod – inhibitors or activators of human alpha-glucosidase in spleen homogenate; Potency, µM (top dose mostly 79.9 µM), without a hit: top-dose activity change, negative = inhibition, actives largely listed as inhibitors; human spleen homogenate, 4-MU-alpha-glucoside fluorescence; actives 0.006% (n = 240,000); P10253;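 further: potency means the concentration at half of the fitted maximal effect; 0% = enzyme with vehicle and -100% = no enzyme basal signal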
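Enzyme source: human spleen homogenate, 1 ug/well. Buffer 50 mM citric acid/K phosphate pH 5.0, 0.01% Tween-20. 4-MU-alpha-glucoside 1 mM; 37 C x 40 min; NaOH/glycine stop; fluorescence.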
GLA spleen mod – alpha-galactosidase A (human) modulation. P06280. human spleen homogenate, 4MU-alpha-Gal fluorescence, 40 min. Potency, µM (highest dose often 80 µM), for inactives: at the top dose activity change, negative = inhibition, usual class: inhibitors. actives 0.008% (n = 240,000);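 further: potency means the concentration at half of the fitted maximal effect; 0% = enzyme with vehicle and -100% = no enzyme basal signal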
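qHTS titration in buffer at pH 5.0. Alpha-galactosidase activity in spleen homogenate was measured via 4-methylumbelliferone release from 1 mM fluorogenic substrate after 40 min at 37C and a pH 10 stop. AC50 came from Hill fits of control-normalized data.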
GAA inh – inhibitors of human lysosomal alpha-glucosidase; AID 1466; Potency, µM (highest dose often 76.9 µM), without a hit: at the highest dose activity change, negative = inhibition, usual class: inhibitors; P10253; actives 0.005% (n = 200,000); purified human GAA, 4-MU-alpha-glucoside fluorescence;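 further: potency means the concentration at half of the fitted maximal effect; plate controls were uninhibited enzyme wells for no effect and no-enzyme background for full effect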
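Human alpha-glucosidase, 4 nM, pre-mixed with test compounds before 400 uM 4-methylumbelliferyl substrate; 20 min room temperature at pH 5.0. Fluorescence read after pH 10 stop; AC50 values from Hill-equation fits.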
GAA glycogen mod – alters human alpha-glucosidase cleavage of glycogen | P10253 | recombinant GAA, glycogen substrate, Amplex Red glucose oxidase fluorescence | Potency, µM (series often up to 76.4 µM), inactives show at the top dose activity change, negative = inhibition, most hits filed as inhibitors | actives 0.38% (n = 300,000) | AID 2100;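 further: potency means the concentration at half of the fitted maximal effect; 0% = full enzyme reaction and -100% = no-enzyme basal signal; the screen sought inhibitors and activators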
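Recombinant enzyme (4 nM final) with compounds titrated up to 77 uM and bovine liver glycogen (30 ug) in citrate pH 5.0, 0.01% Tween-20, 37 C 40 min. Released glucose detected by Amplex Red/glucose oxidase (Ex 573/Em 610); AC50 from Hill fits.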
GLA inh pH 4.5 – alpha-galactosidase A (human) inhibition, pH 4.5; P06280; activity change, negative = inhibition, % at 105 µM; AID 1467; purified enzyme, 4-MU-alpha-Gal fluorescence, pH 4.5; 230,000 tested, under 10 active;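 further: 0% = full activity with enzyme and -100% = basal without enzyme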
Target sequence (P06280 whole entry, looked up): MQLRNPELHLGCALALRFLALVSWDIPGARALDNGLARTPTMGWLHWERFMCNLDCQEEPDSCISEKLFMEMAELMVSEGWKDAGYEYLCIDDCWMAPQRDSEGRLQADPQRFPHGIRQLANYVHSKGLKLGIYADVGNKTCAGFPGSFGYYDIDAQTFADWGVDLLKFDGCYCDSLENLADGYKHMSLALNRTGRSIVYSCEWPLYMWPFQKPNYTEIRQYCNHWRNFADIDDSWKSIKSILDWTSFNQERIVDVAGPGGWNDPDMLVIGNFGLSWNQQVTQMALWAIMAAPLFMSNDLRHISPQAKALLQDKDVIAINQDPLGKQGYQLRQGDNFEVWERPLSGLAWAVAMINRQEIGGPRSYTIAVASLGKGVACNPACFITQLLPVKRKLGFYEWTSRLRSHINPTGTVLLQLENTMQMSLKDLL
N370S GC – N370S glucocerebrosidase modulation, Gaucher chaperone candidate; P04062; N370S GC spleen homogenate, 4MU-glucoside fluorescence; Potency, µM (series often up to 59.4 µM), for inactives: at the highest dose activity change, negative = inhibition, most hits filed as inhibitors; actives 0.092% (n = 330,000); AID 2101;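 further: potency means the concentration at half of the fitted maximal effect; 0% = full enzyme activity and -100% = no enzyme basal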
An asterisk follows results filed as active; u = inconclusive; x = not tested or not shown; [ ] = dose if it differs, or a comment. Only some compounds are listed: those with a hit (about 0.43% of all), similar ones and a draw of the others. The call rests on the fitted dose curve; in most records, active means well fitted curve in the direction sought with a large enough effect; inconclusive means small, poorly fitted or top-dose-only effect, or another doubt; inactive means no such curve, though single readings can be large; an effect the other way counts as inactive or inconclusive.

SMILES	aGlu spleen mod	GLA spleen mod	GAA inh	GAA glycogen mod	GLA inh pH 4.5	N370S GC
CC(=O)Nc1nc(C)c(-c2csc(Nc3ccc(O)cc3)n2)s1	2%	1%	0%	25µM*	0	u
O=C(O)c1ccc(N=C2SCC(=O)N2Cc2ccccc2)cc1	4%	-1%	12%	14%	1	-9%
O=C(N/N=C/C1CCCCC1)c1ccccn1	4%	6%	-4%	u	-6	6%
COc1ccc(/C=N/NC(=O)C(=O)NCC2CCCO2)cc1 (centres undefined)	-5%	2%	-3%	-5%	12	1%
C=CCN1c2ccccc2[C@]23C[C@@H](C(=O)OC)N(C(=O)COCc4ccccc4)C2=NC(C(=O)OC)=C(C(=O)OC)[C@H]13	5%[17.4 µM]	3%[17.5 µM]	x	x	0	-21%[12.8 µM]
Cc1cc(C)cc(N(CC(=O)Nc2cc(C)ccc2C)S(=O)(=O)c2c(C)[nH]c(=O)[nH]c2=O)c1	x	x	x	x	x	8.9µM*
CCn1c(COc2ccc(C)cc2)nnc1SCC(=O)NCc1ccco1	4%	0%	-5%	3%	-3	-6%
CNC(=S)NNc1nc(N2CCOCC2)nc(N2CCOCC2)n1	7%	-1%	-5%	7.9µM*	-24	0%
C=C1C(c2ccc(C)cc2)=CCc2cc(C)cc(C)c21	9%	11%	x	x	x	u
CCCCC(CC)CNCC(CC)CCCC (centres undefined)	2%	-1%	x	x	x	2%
COc1ccc(/C=N/Nc2cc(C)nc(N3CCOCC3)n2)c(OC)c1	1%	6%	x	-21%	-5	-4%
CCOC(=O)c1oc2ccc(S(=O)(=O)n3nc(-c4cc(OC)cc(OC)c4)cc3N)cc2c1C	x	x	x	-12%[76.3 µM]	x	x
NNC(=O)c1nn(-c2ccc(Cl)cc2)cc1O	-6%	-4%	9%	28µM*	6	-22%
Cc1cccc(Nc2cc(C)c3c(O)cccc3n2)c1C	-1%	-3%	-2%	10µM*	-10	-16%
Clc1ccc(-c2nc3ccccn3c2Nc2ccc3c(c2)OCCO3)s1	x	x	x	10µM*	x	x
COCCNC(=O)C1(C(F)(F)F)C/C(=C\Cc2ccccc2)CCCO1 (centres undefined)	5%	-5%	x	x	x	-14%
NCCNCCN	10%	5%	x	x	x	-10%
C=CC1=C[C@@H](O)C2OC2C12OCCCO2 (some centres undefined)	1%[17.4 µM]	8%[17.5 µM]	x	x	x	6%[12.8 µM]
Cc1ccccc1NC(=O)CSc1nc2c(oc3ccccc32)c(=O)n1Cc1ccco1	x	x	x	-4%[76.3 µM]	x	x
CN(Cc1ccccc1)c1ccc(-c2nc(-c3ccccn3)no2)cc1[N+](=O)[O-]	x	x	x	16%[76.3 µM]	x	x
C=CCn1c(-c2cc(-c3ccccc3)sc2N)n[nH]c1=S	1%	9%	-1%	22µM*	-3	2%
O=c1c(OC2OC(CO)C(O)C(O)C2O)c(-c2ccc(O)c(O)c2)oc2cc(O)cc(O)c12 (centres undefined)	-1%	-5%	-1%[15.4 µM]	13µM*	-3	-13%
CN=c1scc(-c2ccco2)n1/N=C/c1ccc(O)c(O)c1	-5%	-8%	-11%	5.6µM*	-1	-23%
c1ccc2c(c1)Cc1cc3cc4c(cc3nc1-2)OCO4	9%	28%	x	x	2	8%
CCOc1ccc(NC(=S)NNC(=S)Nc2cccc(C(F)(F)F)c2)cc1	-1%	1%	0%	u	-5	-3%
SMILES	aGlu spleen mod	GLA spleen mod	GAA inh	GAA glycogen mod	GLA inh pH 4.5	N370S GC
COc1ccc(N(CC(=O)NCc2ccc(C)cc2)S(=O)(=O)c2c(C)[nH]c(=O)[nH]c2=O)cc1	x	x	x	-3%[76.3 µM]	x	8.9µM*
Cc1ccc(-n2nc(C(=O)N(C)Cc3ccccc3)c3c4ccccc4n(C)c3c2=O)cc1	x	x	x	-4%[76.3 µM]	x	x
CCS(=O)(=O)Nc1c(C(=O)O)[nH]c2ccccc12	-2%	-3%	-7%	5µM*	0	-8%
C[C@H]1COC(=O)O1	-4%	-8%	x	x	x	-3%
O=Cc1c(NCc2ccco2)nc2ccccn2c1=O	4%	0%	-1%	-5%	-9	-11%
CC(C)CCCC(C)CCCC(C)CCCC(C)C(=O)O (centres undefined)	-4%	7%	x	x	x	-6%
Nc1nc(-c2ccccc2)c(-c2ccccc2)s1	-10%	5%	8%	-11%	-1	5%
CCCCc1cc(=O)oc2cc(OCC(=O)NCCN3CCOCC3)c(Cl)cc12	x	x	x	2%[76.3 µM]	x	-4%
COc1ccc(/C=N\NC(=O)C2=NNC(=O)C2C)cc1 (centres undefined)	-8%	-16%	5%	28µM*	10	-4%
Cc1ccc(OCCn2cc(/C(N)=N/O)c3ccccc32)cc1C	-24%	-5%	-6%	40µM*	-6	u
CCOC(=O)CCCCC(=O)c1[nH]c(=O)[nH]c1CSc1nc(-c2ccccc2)c(C#N)c(=O)[nH]1	-22%	0%	u	35µM*	-4	3%
C=CCc1c(C)nc(-c2ccccc2)nc1Nc1ccc(O)cc1	-5%	-2%	2%	3%	-3	14µM*
CCNc1ccc(S(=O)(=O)N(C)C)cc1NCC(=O)Nc1ccccc1F	-1%	-6%	u	u	-8	10µM*
C=CCNC(=S)NNc1nc(N2CCCC2)nc(N2CCCC2)n1	x	x	x	u	x	-1%
O=C(NNS(=O)(=O)c1ccccc1)c1cc2cc3ccccc3nc2s1	-6%	2%	6%	22µM*	-5	-6%
COCCCNC(=S)N/N=C/c1ccc(OC)cc1	7%	-10%	5%	-26%	-4	5%
